Values joined by “and” are separate entries in the source; they are usually repeats but may differ in a detail not shown here. Equal entries are not always repeated. Records with an inconclusive call do not appear. Active and inactive are the calls of the source.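 Rule for the calls, unless noted: active = normalized viability below 100% at a tested concentration; inactive = the rest.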
How the values were obtained:
[1] = stimulators of nuclear beta-catenin in C2C12, primary screen, imaging, WNT3A-conditioned medium, mouse C2C12, NPC library (AID 1117326; in the data active = nuclear beta-catenin stimulation mostly above about 4.2%, no sharp cut-off; inactive = mostly below about 10%); conditions: stronger effect = higher value
[2] = stimulators of insulin release from INS-1E, primary screen, cell-based, 5 mM glucose, NPC library (AID 1117329;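 active = compound raises insulin release from rat beta cells at 5 mM glucose, no numeric limit stated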); conditions: rat INS-1E insulin secretion, at 10 µM, stronger effect = higher value
[3] = growth inhibition of GSK3B-pretreated HCT116 cells – cell-based, CellTiter-Glo, 0.2 to 20 µM (AID 1117336;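 active = compounds lowering colon cancer cell viability after pretreatment blocking the GSK3B kinase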); conditions: HCT116 viability after GSK3B inhibitor, at 20 µM, stronger effect = higher value
[4] = inhibition of endothelial tube formation, primary screen, imaging, VEGF stimulated, CD31 staining, tube area, NPC library (AID 1117340;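 active = compound that reduces growth-factor-driven endothelial tube area in a mixed cell culture, no cutoff stated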); conditions: VEGF-stimulated ADSC/ECFC co-culture, at 10 µM, stronger effect = higher value
[5] = glucagon-like peptide 1 release enhancers, primary assay, NCI-H716 cell line, NPC library (AID 1117341;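 active = compound raises GLP1 secretion from the human gut endocrine cells, with no numeric limit stated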); conditions: NCI-H716 cells, at 10 µM, stronger effect = higher value
[6] = HCT116 colon cancer cell growth inhibition, primary screen, CellTiter-Glo luminescence, NPC library (AID 1117342;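 active = compounds that lower survival of HCT116 colon cancer cells in the luminescence readout, no numeric limit stated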); conditions: at 20 µM (top of the series)
[7] = CellTiter-Glo luminescent readout of SW480 viability loss, NPC library primary (AID 1117343;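 active = compounds that lower viability of the colon cancer cells in the luminescence readout, with no numeric limit stated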); conditions: CellTiter-Glo luminescence; at 20 µM (top of the series) unless noted
[8] = decreased DLD-1 cellular survival, CellTiter-Glo luminescent readout, NPC compound collection, primary HTS (AID 1117346;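 active = compounds that lower survival of DLD-1 colon cancer cells in the luminescence readout, no cutoff given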); conditions: DLD-1 viability, CellTiter-Glo luminescence; at 20 µM (top of the series)
[9] = test system: Aerobactin synthetase IucA (Klebsiella pneumoniae); experiment: IucA aerobactin synthetase inhibitors, biochemical, Tocris library, absorbance (AID 1345561; call rule not given here;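 note: 100% = enzyme without compound and 0% = no enzyme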); conditions: purified IucA enzyme assay, absorbance (OD) read-out; stronger effect = lower value;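 tested at 8 µM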
[10] = sensitizers of A549 cells to miR-34 induction, primary screen, imaging, A549 dox-inducible miR-34, nuclei and caspase counts (AID 1347080;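 active = compounds whose cell count with miR-34 switched on is under 0.7 times the count with it off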); conditions: A549 miR-34 inducible, Hoechst nuclei count, 48 h
[11] = viability rescue of complex I mutant cybrids, primary screen, cell-based, galactose medium, ATP luminescence (AID 1645843;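 active = z-score of at least 1.8 in each of two replicates, scored against plate mean and spread of sample wells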;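 note: positive z means more ATP and so rescue of galactose-driven cybrid death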); conditions: complex I mutant cybrid cells, 72 h, stronger effect = higher value
[12] = liver-stage malaria parasite growth inhibition, primary screen, cell-based, HepG2, luciferase luminescence, HepG2 viability (AID 624349; in the data active = parasite load remaining mostly below about 12%, no sharp cut-off; inactive = mostly above about 10%;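 note: 100% = mean of DMSO negative control wells on the same plate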); conditions: P. berghei liver stage in HepG2, luciferase luminescence, concentration not given here; parasite load remaining: stronger effect = lower value; viability: measured here: HepG2 viability without parasites
[13] = growth inhibition of DIPG glioma cells, dose response, cell-based, SU-DIPG-XVII, MIPE5.0, CellTiter-Glo, qHTS (AID 1347060; cut-off not given, nearly all actives have AC50 up to about 26 µM;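 note: cells exposed to compound for 48 hours before viability readout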); conditions: SU-DIPG-XVII viability, CellTiter-Glo ATP luminescence
[14] = growth inhibition of DIPG glioma cells, dose response, cell-based, SU-DIPG-XIII, MIPE4.0, CellTiter-Glo, qHTS (AID 1347061; cut-off not given, nearly all actives have AC50 up to about 37 µM;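 note: cells exposed to compound for 48 hours before readout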); conditions: SU-DIPG-XIII viability, CellTiter-Glo ATP luminescence
[15] = growth inhibition of DIPG glioma cells, dose response, cell-based, JHH-DIPG-1, MIPE4.0, CellTiter-Glo, qHTS (AID 1347062; cut-off not given, nearly all actives have AC50 up to about 27 µM); conditions: JHH-DIPG-1 viability, CellTiter-Glo ATP luminescence
[16] = SU-DIPG-XXV glioma cell viability, MIPE5.0 library, qHTS (AID 1347068; cut-off not given, nearly all actives have IC50 up to about 30 µM)
[17] = survival rescue of mitochondrial mutant cells in low glucose, primary screen, MELAS cybrids, Rieske KO mouse fibroblasts, CellTiter-Glo (AID 1508586;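 active = mean z-score across replicates of 1.96 or higher in either the MELAS or the Rieske mutant cell line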;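 note: z relative to plate mean and SD of compound and empty wells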)
[18] = ovarian cancer cell viability with rucaparib, profiling panel, oncology-focused library, rucaparib conditional (AID 1508598); conditions: patient-derived ovarian cancer cells, CellTiter-Glo viability, 144 h, stronger effect = lower value
[19] = stronger effect = lower value, cell number ratio, induced over uninduced
[20] = measured here: relative caspase fold change +Dox/-Dox
[21] = measured here: total cells with miR-34 induction, stronger effect = lower value
[22] = measured here: total cells without miR-34 induction

O=c1[nH]c2cc(C(F)(F)F)c(N3CCOCC3)cc2n(CP(=O)(O)O)c1=O
9280: cell count [10, 21]
inactive: nuclear beta-catenin stimulation ([1]; at 10 µM) 1.2% | insulin secretion stimulation [2] 0.85% | viability decrease [3] 17.9% | tube area decrease [4] -10.1% | GLP1 secretion stimulation [5] 1% | inhibition of viability [6] 6.1% | viability decrease (inhibition) [7] -13.4% | viability decrease (inhibition) [8] 1.2% | remaining activity [9] 126% | fold change [10, 19] 0.942 | z-score [11] 0.07
-0.5%: nuclear beta-catenin stimulation ([1]; stimulation, at 2 µM)
1.52: fold change [10, 20]
9850: cell count [10, 22]

Clc1ccc(Nc2nnc(Cc3ccncc3)c3ccccc23)cc1
4800 and 8110: cell count [10, 21]
0.486 and -0.638 and 0.713: z-score ([17]; Rieske KO mouse fibroblast survival, CellTiter-Glo 72 h)
-0.4%: nuclear beta-catenin stimulation ([1]; stimulation, at 2 µM)
4850 and 8750: cell count [10, 22]
active: viability decrease [3] 76.2% | tube area decrease [4] 104% | viability decrease (inhibition) [7] 51.3% | AC50 [13] 16.6 µM | viability ([18]; at 0.000305 µM, OCI-C5x cells, without rucaparib) 86.5% | viability ([18]; at 0.000305 µM, OCI-P5x cells, with rucaparib 20 µM, 100% = cells with rucaparib alone) 94.6% | viability ([18]; at 0.000305 µM, OCI-P5x cells, without rucaparib) 89.3% | viability ([18]; at 0.00122 µM, OCI-C5x cells, without rucaparib) 97.1% | viability ([18]; at 0.00122 µM, OCI-P5x cells, without rucaparib) 94.6% | viability ([18]; at 0.00488 µM, OCI-C5x cells, without rucaparib) 98.5% | viability ([18]; at 0.00488 µM, OCI-P5x cells, with rucaparib 20 µM, 100% = cells with rucaparib alone) 99.2% | viability ([18]; at 0.0195 µM, OCI-C5x cells, without rucaparib) 99.4% | viability ([18]; at 0.0195 µM, OCI-P5x cells, without rucaparib) 95.6% | viability ([18]; at 0.0781 µM, OCI-C5x cells, without rucaparib) 98.5% | viability ([18]; at 0.0781 µM, OCI-P5x cells, without rucaparib) 95.5% | viability ([18]; at 1.25 µM, OCI-P5x cells, without rucaparib) 94.9% | viability ([18]; at 5 µM, OCI-P5x cells, with rucaparib 20 µM, 100% = cells with rucaparib alone) 95.2% | viability ([18]; at 5 µM, OCI-P5x cells, without rucaparib) 99.5%
inactive: parasite load remaining [12] 24.4% | nuclear beta-catenin stimulation ([1]; at 10 µM) -2.6% | insulin secretion stimulation [2] 9.3% | GLP1 secretion stimulation [5] -2.6% | inhibition of viability [6] 36% | viability decrease (inhibition) [8] 35.7% | outcome [14] | outcome [15] | outcome [16] | fold change [10, 19] 0.99 and 0.927 | z-score ([17]; MELAS cybrid survival, CellTiter-Glo 48 h, stronger effect = higher value) -0.464 and -0.665 and -0.288 | viability ([18]; at 0.000305 µM, OCI-C5x cells, with rucaparib 10 µM, 100% = cells with rucaparib alone) 121% | viability ([18]; at 0.00122 µM, OCI-C5x cells, with rucaparib 10 µM, 100% = cells with rucaparib alone) 125% | viability ([18]; at 0.00122 µM, OCI-P5x cells, with rucaparib 20 µM, 100% = cells with rucaparib alone) 102% | viability ([18]; at 0.00488 µM, OCI-C5x cells, with rucaparib 10 µM, 100% = cells with rucaparib alone) 117% | viability ([18]; at 0.00488 µM, OCI-P5x cells, without rucaparib) 100% | viability ([18]; at 0.0195 µM, OCI-C5x cells, with rucaparib 10 µM, 100% = cells with rucaparib alone) 121% | viability ([18]; at 0.0195 µM, OCI-P5x cells, with rucaparib 20 µM, 100% = cells with rucaparib alone) 102% | viability ([18]; at 0.0781 µM, OCI-C5x cells, with rucaparib 10 µM, 100% = cells with rucaparib alone) 114% | viability ([18]; at 0.0781 µM, OCI-P5x cells, with rucaparib 20 µM, 100% = cells with rucaparib alone) 101% | viability ([18]; at 0.313 µM, OCI-C5x cells, with rucaparib 10 µM, 100% = cells with rucaparib alone) 125% | viability ([18]; at 0.313 µM, OCI-C5x cells, without rucaparib) 110% | viability ([18]; at 0.313 µM, OCI-P5x cells, with rucaparib 20 µM, 100% = cells with rucaparib alone) 100% | viability ([18]; at 0.313 µM, OCI-P5x cells, without rucaparib) 105% | viability ([18]; at 1.25 µM, OCI-C5x cells, with rucaparib 10 µM, 100% = cells with rucaparib alone) 129% | viability ([18]; at 1.25 µM, OCI-C5x cells, without rucaparib) 115% | viability ([18]; at 1.25 µM, OCI-P5x cells, with rucaparib 20 µM, 100% = cells with rucaparib alone) 105% | viability ([18]; at 5 µM, OCI-C5x cells, with rucaparib 10 µM, 100% = cells with rucaparib alone) 128% | viability ([18]; at 5 µM, OCI-C5x cells, without rucaparib) 142% | z-score [11] 1.34
0.974 and 0.999: fold change [10, 20]
144%: viability [12]
